Gli-Sufu antag: Gli-Sufu pathway antagonists, primary screen, luciferase luminescence, Sufu-KO-LIGHT cells, uHTS; Sufu-KO-LIGHT fibroblasts, Gli luciferase reporter luminescence; inhibition, % at 5 µM; 340,000 compounds, 0.74% hits;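 active = inhibition above about 55%, limit read from the data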
697 NFkB inh: inhibitors of PMA/ionomycin-induced NF-kB reporter, 697 cells, primary screen, B-cell NF-kB inhibitor project, cell-based, luminescence, uHTS; inhibition, % at 4 µM; 697 B-cell NF-kB luciferase reporter, 16 h; 330,000 compounds, 0.33% hits; in the data active = inhibition above about 35%
Beta cell apopt: inhibitors of cytokine-induced beta cell apoptosis, primary screen, luminescence | INS-1E cytokine-induced death, ATP luminescence, 48 h; percent of positive-control rescue, neutral wells zero | protection from apoptosis, % (concentration not given with the values) | 300,000 compounds, 0.8% hits | AID 435005, 2010;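 active = Every replicate reaches about 75%, or at least half do and their mean reaches it too, limit read from the data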;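 also: higher means more ATP so stronger rescue from cytokine killing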
Jurkat NFkB inh: inhibitors of induced NF-kB luciferase reporter, primary screen, TCR NF-kB activation inhibitor project, cell-based, luminescence, uHTS; Jurkat, PMA/ionomycin-induced NF-kB luciferase reporter; inhibition, % at 4 µM; 330,000 compounds, 0.53% hits; in the data active = inhibition above about 50%
Jurkat NFkB conf: PMA/ionomycin-induced NF-kB reporter inhibitors, Jurkat retest, confirmation, T-cell NF-kB inhibitor project, cell-based, luminescence, single concentration; shares compounds with Jurkat NFkB inh; Jurkat NF-kB luciferase, 16 h; inhibition, % at 4 µM; 2,700 compounds, 27% hits; AID 435020, 2010;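 active = inhibition reaching about 45% at 4 µM in either replicate, limit read from the data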
697 NFkB conf: PMA/ionomycin-induced NF-kB reporter inhibitors, 697 retest, confirmation, B-cell NF-kB inhibitor project, cell-based, luminescence, single concentration | shares compounds with 697 NFkB inh | 697 B-cell NF-kB luciferase, 16 h | inhibition, % at 4 µM | 2,000 compounds, 35% hits; in the data active = inhibition mostly above about 28%, no sharp cut-off; inactive = mostly below about 22%
Gli-Sufu confirm: Gli-SUFU pathway antagonists, confirmation, single concentration, luciferase luminescence, Sufu-KO-LIGHT cells | AID 602428, 2012 | inhibition, % at 5 µM | 2,500 compounds, 40% hits | Gli luciferase reporter | shares compounds with Gli-Sufu antag;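 active = mean inhibition at 5 µM reaching about 45%, limit read from the data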
SufuKO cytotox: cytotoxicity in Sufu-KO-LIGHT cells, confirmation, cytotoxicity control for Gli-SUFU antagonist project, cell-based, ATP luminescence, single concentration; AID 651994, 2013; cytotoxicity, % at 5 µM; shares compounds with Gli-Sufu antag; 2,500 compounds, 32% hits;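 active = mean cytotoxicity at 5 µM above about 25%, limit read from the data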;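 also: cells exposed to compound overnight for roughly 16 to 18 hours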
Wnt3a cs: Wnt3a reporter signal inhibition, confirmation, counter-screen for Gli-SUFU antagonist project, Wnt-LIGHT cells, luminescence, single concentration | shares compounds with Gli-Sufu antag | Wnt3a-driven luciferase reporter | inhibition, % at 6.25 µM | 2,500 compounds, 20% hits;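 active = mean inhibition above about 25%, limit read from the data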
Hits are given with their value; i = inactive; nt = not tested or not shown. Hits are enriched below; roughly 1.8% of the tested compounds scored in any of these assays.

SMILES | Gli-Sufu antag | 697 NFkB inh | Beta cell apopt | Jurkat NFkB inh | Jurkat NFkB conf | Gli-Sufu confirm | SufuKO cytotox | Wnt3a cs | others
CCn1c(CNc2nc(-c3ccccc3)cs2)nnc1SCC(=O)NCc1ccco1 | i | nt | nt | nt | nt | nt | nt | nt
COc1ccccc1CNS(=O)(=O)c1ccc(-c2cc(C)no2)cc1 | i | i | i | 60 | 48 | i | 57 | i
COc1cc2c(c(OC)c1OC)-c1ccc(OC)c(=O)cc1[C@@H](N(C)CC#CCO)CC2 | 66 | i | i | 63 | 62 | 58 | 62 | 41
Cc1csc2ncnc(NC3CCN(Cc4ccccc4)CC3)c12 | 69 | i | 107 | 68 | 58 | 75 | i | 44
O=C(NC1CCN(Cc2ccccc2)CC1)c1ccc(S(=O)(=O)NCc2ccco2)cc1 | i | i | i | 51 | i | i | i | i
O=C(Nc1ccc2c(c1)OCO2)C1CCCN(c2nc3ccccc3s2)C1 (stereo not drawn) | i | i | i | i | nt | nt | nt | nt
COc1ccc(C(=O)c2sc(Nc3ccccc3)c(C(=O)Nc3ccc(OC)c(OC)c3)c2N)cc1 | i | i | i | i | nt | nt | nt | nt
O=C(CSc1nnc(Cn2nnc3ccccc32)o1)N(Cc1ccc(F)cc1)c1ccccc1 | 68 | i | 109 | 57 | 61 | 57 | 45 | i
O=C(/C=C\Nc1ccc2c(c1)OCO2)c1ccc(Cl)s1 | i | i | i | i | i | nt | nt | nt | 697 NFkB conf=i
O=C1C=C(c2ccc3cc[nH]c3c2)C[C@@H](c2ccc3c(c2)OCO3)C1 | 59 | i | i | 53 | i | i | i | i
CCOc1cc(C(=O)N/N=C/C(Br)=C/c2ccccc2)cc(OCC)c1OCC | i | i | i | 58 | i | 64 | 47 | i
COc1cc(C2c3cc4c(cc3C(OC3OC5COC(c6cccs6)OC5C(O)C3O)C3COC(=O)C23)OCO4)cc(OC)c1O (stereo not drawn) | 82 | i | 94 | 80 | 94 | 81 | 72 | 57
Cc1ccsc1/C=N/Nc1nc2ccccc2s1 | i | i | i | i | i | nt | nt | nt | 697 NFkB conf=i
O=C(NCc1ccccn1)c1ccc(NS(=O)(=O)c2ccccc2)cc1 | i | i | i | i | nt | nt | nt | nt
Cc1ccc(S(=O)(=O)N2CCC(=O)N(CCOCc3ccc(C(F)(F)F)cc3)CC2)cc1 | i | i | i | i | nt | i | i | i
Cc1ccc(-c2nnc(-c3ccccc3Br)o2)cc1 | i | i | i | i | nt | nt | nt | nt | 697 NFkB conf=i
CCc1c(C)nc2ncnn2c1NCCc1ccc(OC)cc1 | 62 | i | 97 | 78 | 68 | 61 | 39 | i
O=C(NCCNc1ccnc2cc(Cl)ccc12)c1ccccc1F | 67 | i | i | 56 | i | 50 | i | i
CCO[C@@H]1OC(C(=O)NCc2nc3ccccc3[nH]2)=C[C@H](C(C)(C)C)[C@H]1CCCO | i | i | i | 73 | 55 | 58 | 60 | i
CNc1ccccc1C(C)(C)c1cc(-c2cccc(OC)c2)no1 | 71 | i | i | 51 | i | 76 | 42 | i
CC(C)NC(=O)CN1CCN(C(=O)CCl)CC1 | i | i | i | i | nt | nt | nt | nt
Cc1ccc(-n2ncc(C(=O)Nc3cc(Cl)ccc3C)c2C2CCNCC2)cc1C | i | i | i | i | nt | nt | nt | nt
O=C(OCC(=O)N1CCC(c2ccccc2)=N1)c1ccc(Cl)s1 | i | i | i | i | i | nt | nt | nt
COc1cccc(CN(C)C(=O)c2cc(COc3ccc4ncccc4c3)on2)c1 | 57 | i | 76 | 52 | i | 57 | i | 27
COc1cccc(/C=N/Nc2ncnc3c2ncn3Cc2ccccc2)c1O | i | i | nt | 63 | 67 | 78 | 32 | 69
SMILES | Gli-Sufu antag | 697 NFkB inh | Beta cell apopt | Jurkat NFkB inh | Jurkat NFkB conf | Gli-Sufu confirm | SufuKO cytotox | Wnt3a cs | others
O=C(N=Nc1c(O)[nH]c2ccc(Br)cc12)c1ccccc1-n1cccc1 | 57 | i | i | 71 | i | i | 34 | i
Cc1ccc(S(=O)(=O)N(C)C)cc1NC(=O)COC(=O)Cc1ccccc1F | i | i | i | i | nt | nt | nt | nt
COc1ccc([C@H]2CC(=O)C=C(/C=C/c3ccc(C(F)(F)F)cc3)C2)cc1 | i | i | i | i | nt | nt | nt | nt
Cc1ccc2oc(=O)c3cnn(CC(=O)NC4CCC(C)CC4)c3c2c1 (stereo not drawn) | i | i | i | i | nt | i | i | i
CCCCc1ccc(NC(=O)C(=O)NCCN2CCN(Cc3ccc([N+](=O)[O-])cc3)CC2)cc1 | 56 | i | i | 51 | 59 | i | i | i
COC(=O)CCC(=O)NC(=S)Nc1sc(C)c(C)c1C(N)=O | i | i | nt | 65 | 50 | 50 | 51 | i
CC(C)Oc1ccccc1C1CC(=O)Nc2cc3c(cc21)OCCO3 (stereo not drawn) | i | i | i | 78 | 51 | 60 | 59 | i
CCc1cc(-c2ccc3c(c2)COc2c4ccccc4nn2-3)on1 | i | i | i | i | i | nt | nt | nt
CC1(C)CC(N2CCN(c3ccccc3)CC2)=CC(=[N+]2CCCC2)C1 | 83 | i | 97 | 57 | i | 86 | 35 | 38
Cc1ccc(NC(=O)N2CCc3ccccc32)cc1C | i | i | i | i | i | nt | nt | nt | 697 NFkB conf=i
O=C(N/N=C/c1cn(CCOc2ccccc2)c2ccccc12)c1ccncc1 | i | i | i | i | nt | i | i | i
CC1=CC(C)(C)N(S(=O)(=O)c2ccc(C)cc2)c2cc(C)ccc21 | 59 | i | i | 50 | 53 | 58 | 62 | i
N#Cc1c(NC(=O)CSc2ncn[nH]2)sc2c1CCCCC2 | i | 70 | i | 63 | 65 | nt | nt | nt | 697 NFkB conf=59
Cc1cc(/C=C(\C#N)C(=O)Nc2ccccc2F)c(C)[nH]1 | i | i | nt | i | i | nt | nt | nt
O=C(Nc1ncc(Cc2ccc(SC(F)F)cc2)s1)c1ccc(OC(F)F)cc1 | 60 | i | i | 76 | 58 | 71 | 66 | i | 697 NFkB conf=i
Cc1ccc(NC(=O)CC(=O)c2ccc([N+](=O)[O-])cc2)cc1S(=O)(=O)Nc1cccc(Cl)c1 | i | i | i | i | nt | nt | nt | nt
C=CCNc1ncnc2c1cnn2-c1ccc(Cl)cc1 | i | i | nt | i | i | nt | nt | nt
CCc1ccc(-c2nc(CS(=O)CC(=O)NCc3ccco3)c(C)o2)cc1 (stereo not drawn) | i | 36 | nt | 51 | 56 | nt | nt | nt | 697 NFkB conf=35
COc1ccc(-c2nc(-c3ccncc3)no2)c(OC)c1 | i | i | i | i | i | nt | nt | nt | 697 NFkB conf=i
Cn1c(-c2ccccc2F)cc2onc(-c3ccccc3)c2c1=O | i | i | i | i | i | nt | nt | nt | 697 NFkB conf=i
